# Luc counter: Counterscreen for Luciferase (Kinase-Glo TM) Inhibition; Kinase-Glo luciferase, ATP luminescence, 8 min; Potency, µM (titrated, usually from 38.3 µM), for inactives: at the top dose activity change, negative = inhibition, most hits filed as inhibitors; hit rate 0.28% among 200,000; AID 1379, 2008; note: % is set by controls: 0 for no effect and ±100 for the full control effect; nearly all actives have a fitted effect of over 60% in size
#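 Recombinant Kinase-Glo luciferase, 10 uM ATP (linear range), luciferin; imidazole pH 7.2 / KCl / MgCl2 / Tween / BSA buffer; 8 min RT; luminescence.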
# SMN2 splice up: qHTS Assay for Enhancers of SMN2 Splice Variant Expression. AID 1458, 2008. hit rate 2.8% among 210,000. Potency, µM (titrated, usually from 46.1 µM), for inactives: at the highest dose activity change, positive = activation, actives largely listed as activators. HEK293 SMN2-luciferase splicing reporter, luminescence, 30-36 h; note: % of control where 0% means no effect; nearly all actives have a fitted effect of over 55% in size
#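 HEK293 cells carry an SMN2 minigene-luciferase reporter in which exon 7 inclusion puts luciferase in frame. Cells were seeded at 2000 cells/well, attached for 10-12 hours, then exposed to compounds for 30-36 hours at 37C before ONE-Glo luminescence.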
# NPC1 promoter act: qHTS Assay for NPC1 Promoter Activators. Huh7 NPC1 promoter luciferase reporter, 24 h. Potency, µM (series often up to 9.22 µM), for the others: at the highest dose activation, actives largely listed as activators. hit rate 2.4% among 320,000. AID 485313, 2010; note: % of control where 0% means no effect; nearly all actives have a fitted effect of over 60% in size
#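 Stably transfected Huh7 (NPC1 promoter→luciferase), 1500 cells/well in Opti-MEM + 10% FBS, 2 h settle, then compound 24 h at 37 °C. Luminescence after 10 min with Amplite reagent.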
# Rab9 promoter act: qHTS Assay for Rab9 Promoter Activators | Huh7 Rab9 promoter-luciferase reporter, luminescence, 24 h | Potency, µM (titrated, usually from 9.22 µM), for inactives: at the top dose activation, negative = inhibition, most hits filed as activators | hit rate 2.8% among 320,000 | AID 485297, 2010; note: % of control where 0% means no effect; nearly all actives have a fitted effect of over 60% in size
#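 Steps: seed 1500 Huh7 Rab9-luc cells per well, rest 2 h at 37 °C; add compound in DMSO; incubate 24 h; add luciferase reagent, 10 min ambient; read luminescence.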
# FLuc modulator: qHTS profiling assay for firefly luciferase inhibitor/activator using purifed enzyme and Km concentrations of substrates (counterscreen for miR-21 project); Potency, µM (titrated, usually from 57.5 µM), for inactives: at the top dose activity change, negative = inhibition, actives largely listed as inhibitors; purified FLuc, Km substrates, luminescence inhibition; hit rate 6.9% among 360,000; Luciferin 4-monooxygenase (Photinus pyralis), P08659; AID 588342, 2011;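 note: plate controls were vehicle for no effect and reference inhibitor for full effect; nearly all actives have a fitted effect of over 55% in size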
# Target sequence (P08659 whole entry, looked up): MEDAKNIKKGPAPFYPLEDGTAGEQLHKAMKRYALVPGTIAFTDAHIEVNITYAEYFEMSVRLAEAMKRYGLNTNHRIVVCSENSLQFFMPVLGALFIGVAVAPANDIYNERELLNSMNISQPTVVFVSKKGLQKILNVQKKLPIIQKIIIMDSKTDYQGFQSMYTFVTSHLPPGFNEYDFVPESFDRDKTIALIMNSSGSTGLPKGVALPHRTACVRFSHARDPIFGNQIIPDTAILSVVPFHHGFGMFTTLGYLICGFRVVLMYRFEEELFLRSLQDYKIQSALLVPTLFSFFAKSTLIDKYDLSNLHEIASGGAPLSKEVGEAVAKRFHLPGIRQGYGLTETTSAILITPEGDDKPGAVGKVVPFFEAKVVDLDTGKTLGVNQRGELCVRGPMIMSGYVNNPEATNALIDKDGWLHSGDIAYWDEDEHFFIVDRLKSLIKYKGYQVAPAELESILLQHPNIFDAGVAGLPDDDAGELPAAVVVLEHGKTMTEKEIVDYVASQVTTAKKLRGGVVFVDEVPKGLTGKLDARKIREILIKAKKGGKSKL
#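 Purified P. pyralis luciferase (10nM final) with 10uM D-luciferin and 10uM ATP (Km levels) in 50mM Tris acetate pH 7.5, 10mM Mg acetate, 0.01% Tween-20, 0.05% BSA; qHTS 6-point titration, ~60 µM downward; luminescence read.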
# * marks the source's active call; other numbers are inactive results; ? = inconclusive; / = not tested or not shown; [ ] = dose if it differs, or a comment. Most compounds without a hit are left out; they make up all but 7.3% or so of the library. Calls come from the whole dose curve; as a rule, active = well fitted curve in the direction sought with a large enough effect; inconclusive = small, poorly fitted or top-dose-only effect, or another doubt; inactive = no such curve, though single readings can be large; an effect the other way counts as inactive or inconclusive. Potency is the fitted concentration of half-maximal effect.
SMILES,Luc counter,SMN2 splice up,NPC1 promoter act,Rab9 promoter act,FLuc modulator
Cc1ccccc1-c1noc(-c2ccc(N3CCCC3)c([N+](=O)[O-])c2)n1,/,/,/,/,13.5µM*
CC(C)c1ccc(NC(=O)CN2C(=O)c3cccc4cccc2c34)cc1,/,/,/,/,2.2%
Cc1onc(C(=O)Nc2sc3c(c2C#N)CCCC3)c1[N+](=O)[O-],0.4%,/,3.0%,?,13.5µM*
Cc1ccnc(NC(=O)Nc2ccc3c(c2)OCO3)c1,-11.8%,6.31µM*,0.631µM*,0.501µM*,1.9µM*
Cc1cc(C(=O)CSc2nc3ccccc3c(=O)[nH]2)c(C)n1C,-0.3%,35.5µM*,?,?,?
CCc1ccccc1NC(=O)CCC(=O)N1CC(C)Oc2ccc(C)cc21 (stereo not given),/,/,/,/,1.0%
COc1cccc(NC(=O)Nc2cc(NC(=O)Nc3cccc(OC)c3)c(C)nc2C)c1,1.4%,15.9%,5.2%,1.4%,0.7%
CCCc1cc(C(=O)Nc2ccc(C#N)cc2)no1,/,/,2.3%,4.5%,-18.8%
CCOc1ccc2oc(C(=O)NC3CC(C)(C)NC(C)(C)C3)c(C)c2c1,-3.5%,-4.4%,-0.1%,-2.7%,-2.8%
O=C(Nc1ccc2nc(-c3ccc(Br)o3)[nH]c2c1)c1ccco1,-7.7%,-2.2%,?,?,5.36µM*
CCc1ccc(-n2c(=O)c3sc4ccccc4c3n(CC(=O)NCc3ccccc3)c2=O)cc1,/,8.4%,/,/,-2.8%
Cc1ccsc1/C=C1/SC(N2CCOCC2)=NC1=O,?,?,21.0%,24.3%,21.3µM*
Cn1c(CCNC(=O)c2ccco2)nc2cc(NC(=O)COc3ccc(Cl)cc3)ccc21,/,-9.6%,/,/,-3.6%
Cc1cccc(C(=O)Nc2cccc3cccnc23)c1,/,/,3.98µM*,3.16µM*,21.3µM*
COc1ccccc1NC(=O)c1ccc(NC(=O)c2cc3c(s2)CCC3)cc1,1.0%,-33.5%,-8.0%,-10.4%,8.2%
COc1cc(/C=C2/C(=O)NN(c3ccccc3)C2=O)cc(Br)c1O,/,/,-3.8%,-1.5%,16.9µM*
COc1cccc(C(=O)Nc2cccc(-c3cn4c(C)csc4n3)c2)c1OC,/,/,/,/,7.57µM*
CN(C)c1ccc(/C=C/c2ccc3ccccc3n2)cc1,/,/,-18.3%,?,0.0675µM*
Cc1c(C(=O)OC/C(O)=C(\C#N)c2nc3ccccc3[nH]2)oc2ccc(Br)cc12,/,/,-0.1%,-0.4%,3.4%
Cc1c(/C=N/NC(=O)c2cccnc2)c2ccccc2n1Cc1ccccc1,-0.4%,-60.8%,-9.4%,-15.8%,-4.7%
O=C(Nc1nc2cc3c(cc2s1)OCCO3)c1ccc([N+](=O)[O-])o1,/,/,0.891µM*,1µM*,1.2µM*
COc1ccc2nc(N3CCOCC3)cc(C)c2c1,-1.0%,11.2µM*,?,2.82µM*,5.36µM*
Cc1nc2ccc(NC(=O)c3ccco3)cc2s1,-5.9%,/,?,2.82µM*,?
CC(C)Cc1nn2c(=O)cc(COC(=O)c3ccc4c(c3)OCO4)nc2s1,/,/,/,/,-8.8%
Cc1cc(C)cc(C(=O)NC(=S)Nc2ccc3c(c2)OCCO3)c1,/,/,?,?,6.75µM*
SMILES,Luc counter,SMN2 splice up,NPC1 promoter act,Rab9 promoter act,FLuc modulator
COc1ccc(-c2csc(NCc3ccco3)n2)cc1C,0.0%,31.6µM*,3.16µM*,3.98µM*,?
CCN(CC)CCCNC(=O)C1CCN(S(=O)(=O)CC)CC1,/,/,/,/,-2.0%
Nc1ccc(-c2nc3ccccc3o2)cc1,/,/,?,?,6.75µM*
CCc1ccc(NC(=O)c2cccc(N3CCCS3(=O)=O)c2)cc1,/,/,/,/,12µM*
Cc1cc(C)c(NC(=O)c2sc3nc(C)[nH]c(=O)c3c2C)c(C)c1,/,/,1.9%,-0.8%,-1.9%
CS(=O)(=O)N1CCN(c2ccc(NC(=O)Cc3ccccc3)cc2)CC1,20.0%,-7.6%,9.6%,-0.3%,2.8%
CS(=O)(=O)N(CC(=O)O)c1ccccc1,1.1%,/,/,/,/
CC1(C)N([O-])c2cc([N+](=O)[O-])ccc2[N+]1=O,/,/,-0.2%,-23.5%,10.7µM*
Cc1cccc(NC(=O)c2cnn3c2NC(=C2CC2)C=C3C(F)F)n1,/,/,/,/,3.7%
COCCn1c(=NC(=O)c2ccc3c(c2)OCCO3)sc2cc(C(=O)OC)ccc21,/,/,/,/,1.9%
COc1cc(OC)c(NC(=O)Cn2cnc3nc4c(cc3c2=O)CCCC4)cc1Cl,/,/,/,/,-13.5%
Cc1ccccc1NC(=O)CSc1nc2c(oc3ccccc32)c(=O)n1-c1ccccc1F,/,1.7%,/,/,-8.0%
Nc1cc(Nc2ccc(Br)cc2)nc(N)n1,/,/,3.55µM*,?,13.5µM*
Cc1ccc(Cl)cc1NCc1nnc2n1CCCCC2,/,/,/,/,1.3%
O=C(Nc1ccc(NC(=O)C2CC2)cn1)c1ccccc1Cl,-2.5%,25.1µM*,27.3%,27.9%,?
Cc1cccc(C(=O)N/N=C/c2ccncc2)c1,-1.2%,6.9%,3.1%,-6.6%,?
O=C(c1cccc(Cl)c1)n1nc(-c2cccnc2)nc1NCc1ccccc1,/,7.9%,/,/,-7.0%
Cc1cc(N2CCN(c3cccc(C)c3C)CC2)n2nc(C)c(-c3ccc(Cl)cc3)c2n1,/,5.3%,/,/,-3.0%
CCCCNc1nc(Oc2ccc(=O)n(C)n2)nc(N2CCOCC2)n1,/,?,/,/,4.3%
COc1ccc(/C=C/C(=O)NCC2COc3ccccc3O2)c(OC)c1 (stereo not given),-1.1%,12.2%,11.9%,4.1%,23.9µM*
CCC(=O)Oc1ccc(-c2cnc3ccccc3n2)cc1,-13.8%,?,?,?,0.301µM*
Cc1cccc(OCc2nc3ccccc3n2C)c1,/,/,?,?,23.9µM*
Cc1nc2c(-c3ccc(F)cc3)cnn2c(N)c1-c1ccc(F)cc1,/,/,0.447µM*,0.562µM*,0.849µM*
COc1ccc(NC(=O)/C(C#N)=C\c2ccc(N3CCOCC3)o2)cc1,-7.8%,/,?,?,1.9µM*
NC(=O)c1ccccc1N/C=C/C(=O)c1ccccc1,11.2µM*,7.08µM*,0.562µM*,0.562µM*,0.849µM*
COc1ccc(-c2nc(SCC(=O)NC3CCCC3)c(-c3ccccc3)[nH]2)cc1OC,/,9.5%,/,/,19µM*
COc1ccc(C(=O)Nn2c(SCC(=O)NCC3CCCO3)nc3ccccc3c2=O)cc1 (stereo not given),?,-90.2%,0.501µM*,0.398µM*,0.757µM*

# Screening results deposited in PubChem BioAssay by National Center for Advancing Translational Sciences (NCATS).
